Assay [1] is described as follows: Nuclear factor erythroid 2-related factor 2/antioxidant responsive element (Nrf2/ARE) small molecule agonists: qHTS cell viability counter screen in human keratinocytes (AID 1919968; active = well fitted curve in the direction sought with a large enough effect in the repeat runs; an effect the other way counts as inactive or inconclusive; also: nearly all actives have a fitted effect of over 55% in size). The method, boiled down: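 Cytotoxicity was multiplexed with the Nrf2/ARE luciferase assay in the same wells. Stably transfected HaCaT keratinocytes were treated with test compounds for 23 h at 37 C. Cell viability was then measured by CellTiter-Fluor fluorescence.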
A general note: qHTS replaces the single test concentration by a dilution series.

The target of assay [2] is Gonadotropin-releasing hormone receptor (Homo sapiens) (UniProt P30968). Description: Human gonadotropin-releasing hormone receptor (GnRHR) small molecule agonists, calcium flux assay in GnRHR-HEK293 cells (AID 1920063). Also: nearly all actives have a fitted effect of over 35% in size. The method, boiled down: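 Agonist activity was measured as intracellular calcium flux in HEK293 cells engineered to stably express human GnRHR. After dye loading for 1 hour at 37 C, compounds in DMSO were added and fluorescence was followed for 3 minutes.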
(Calcium assays in cells follow changes in intracellular calcium, usually with a dye or a luminescent sensor.)

Assay [3] has as its target KiSS-1 receptor (Homo sapiens) (UniProt Q969F8). Description: Human kisspeptin (KISS1R) small molecule agonists, calcium flux assay in KISS1R-HEK293 cells (AID 1920064; active = well fitted curve in the direction sought with a large enough effect in the repeat runs; an effect the other way counts as inactive or inconclusive). Summed up:
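Agonist activity is monitored as intracellular calcium rise in engineered HEK293 cells carrying human KISS1R. Cells are dye-loaded for 1 h at 37 C before compound addition, and fluorescence is recorded for 3 min.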

Assay [4] in a line: G protein-coupled receptor (GPCR) small molecule agonists, calcium flux assay: HEK293 wild type cell line counter screen (AID 1920065). Summed up: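 Seed cells, incubate 18 h (37 C, 5% CO2); add calcium dye, 1 h at 37 C; pin-transfer compounds, ATP control or DMSO; read fluorescence 480/540 nm each second for 3 min.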
Assay [5] in a line: p53 small molecule agonists, cell-based qHTS assay with human liver microsomes (AID 1963577).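 Also: p53 response element beta-lactamase reporter cells with liver microsomes plus NADPH.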 The method, boiled down:
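HLM-supplemented p53RE-bla reporter assay: 16 h compound exposure at 37 C, microsomes and NADPH each 0.5 mg/mL final, read by fluorescence intensity.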

Assay [6] is described as follows: p53 small molecule agonists, cell-based qHTS assay with rat liver microsomes (AID 1963578). Summed up:
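Quantitative HTS of the Tox21 10K library: p53RE-bla cells, rat liver microsomes plus NADPH at 0.5 mg/mL final each, 16 h at 37 C, beta-lactamase fluorescence detection.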

A short description of assay [7]: p53 small molecule agonists, cell-based qHTS assay with human liver microsomes: qHTS cell viability counter screen (AID 1963579). Also: nearly all actives have a fitted effect of over 45% in size. Also: potency is read from the fitted curve at half-maximal effect. The method, boiled down: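 Viability of p53RE-bla cells is measured as CellTiter-Glo luminescence following a 16 h, 37 C incubation with compound, liver microsomes from human donors and NADPH.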
Assay [8] is described as follows: p53 small molecule agonists, cell-based qHTS assay with rat liver microsomes: qHTS cell viability counter screen (AID 1963580). Also: nearly all actives have a fitted effect of over 45% in size. Summed up:
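Cytotoxicity counter screen: intracellular ATP read by CellTiter-Glo luminescence in the p53 reporter wells. HCT-116 p53RE-bla cells were treated for 16 h at 37 C alongside rat liver microsomes and NADPH, each 0.5 mg/mL final.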

Assay [9] in a line: p53 small molecule agonists, cell-based qHTS assay: qHTS cell viability counter screen (AID 1963581). Also: nearly all actives have a fitted effect of over 45% in size. The method, boiled down: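 Viability was counter-screened in parallel with the p53 agonist reporter by measuring intracellular ATP luminescence in the same HCT-116 p53RE-bla wells after 16 h compound treatment at 37 C.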
Assay [10] can be described thus: p53 small molecule agonists, cell-based qHTS assay (AID 1963582; active = well fitted activation curve with a large enough effect in the signal ratio in the repeat runs, not every such curve was filed as active; the % refers to the signal ratio). The method, boiled down:
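Cells carrying a p53-responsive bla reporter are treated with test compounds for 16 h at 37 C; beta-lactamase activity is then detected with LiveBLAzer B/G FRET substrate after 2 h at room temperature.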

The target in assay [11] is 5-hydroxytryptamine receptor 2A (Homo sapiens) (UniProt P28223). Description: 5-hydroxytryptamine receptor 2A (HTR2A) small molecule agonists, cell-based qHTS assay (AID 1963587). Also: nearly all actives have a fitted effect of over 30% in size. The method, boiled down: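 Kinetic calcium-flux fluorescence (2 min, 1 sec intervals) after compound addition in agonist mode. HTR2A-CHO cells were cultured 18 h, then dye-loaded 1 h at 37 C.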

For assay [12], the target named is Muscarinic acetylcholine receptor M1 (Homo sapiens) (UniProt P11229). The experiment in a line: Cholinergic receptor muscarinic 1 (CHRM1) small molecule agonists, cell-based qHTS assay (AID 1963589). Also: nearly all actives have a fitted effect of over 35% in size. Summed up: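 Cells were plated and incubated 18 h at 37 C/5% CO2, loaded with calcium dye for 1 h at 37 C, then treated with compounds in DMSO. Fluorescence was recorded kinetically at 1 sec intervals.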

The target in assay [13] is Beta-2 adrenergic receptor (Homo sapiens) (UniProt P07550). The experiment in a line: Adrenergic beta2 receptor (ADRB2) small molecule antagonists, cell-based qHTS assay (AID 1963592). Also: series mostly up to about 92 µM; nearly all actives have a fitted effect of over 50% in size. Summed up: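 Assay format: CHO-ADRB2 cells, 18-20hr seeding at 37C/5% CO2, then compound plus 1nM isoproterenol agonist mix for 0.5hr RT. Homogeneous time-resolved fluorescence cAMP detection after 1hr, expressed as 665/615 nm ratio.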

The target of assay [14] is D(2) dopamine receptor (Homo sapiens) (UniProt P14416). Description: Dopamine D2 receptor (DRD2) small molecule antagonists, cell-based qHTS assay (AID 1963595; active = well fitted inhibition curve with a large enough effect in the signal ratio in the repeat runs, with a control signal flat; the % refers to the signal ratio). The method, boiled down: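 Stable D2 receptor HEK293 line, 24 h after seeding. Compound preincubated 10 min, then quinpirole (12 nM) with forskolin analogue NKH477 (200 nM), 30 min, room temperature. Detection by time-resolved FRET of cAMP.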

The target in assay [15] is 5-hydroxytryptamine receptor 2A (Homo sapiens) (UniProt P28223). The experiment in a line: 5-hydroxytryptamine receptor 2A (HTR2A) small molecule antagonists, cell-based qHTS assay (AID 1963586). Also: nearly all actives have a fitted effect of over 45% in size. Summed up:
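CHO cells stably expressing human HTR2A were plated for 18 h at 37 C, then loaded with calcium dye for 1 h. Compounds were preincubated 5 min at room temperature before DOI (4 nM solution) was added. Kinetic fluorescence was read for 3 min.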

Assay [16] addresses Muscarinic acetylcholine receptor M1 (Homo sapiens) (UniProt P11229). Description: Cholinergic receptor muscarinic 1 (CHRM1) small molecule antagonists, cell-based qHTS assay (AID 1963588). Also: nearly all actives have a fitted effect of over 40% in size. Summed up: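 Compounds were tested at 15 concentrations in three independent runs. Dye-loaded CHRM1-CHO cells were exposed 5 min at room temperature before stimulation by acetylcholine added at 50nM. Intracellular calcium was read kinetically on FDSS for 3 min.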

Assay [17] has as its target Beta-2 adrenergic receptor (Homo sapiens) (UniProt P07550). The experiment in a line: Adrenergic beta2 receptor (ADRB2) small molecule agonists, cell-based qHTS assay (AID 1963593).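 Also: CHO cells stably overexpressing human ADRB2.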 The method, boiled down:
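CHO cells stably over-expressing ADRB2 were plated overnight at 37C, then dosed with compounds plus a stimulation mix containing 100uM IBMX and 25uM Ro-20-1724 for 0.5hr at room temperature. cAMP was measured by HTRF competition, 1hr.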

In assay [18] the target is D(2) dopamine receptor (Homo sapiens) (UniProt P14416). The experiment in a line: Dopamine D2 receptor (DRD2) small molecule agonists, cell-based qHTS assay (AID 1963594). Also: nearly all actives have a fitted effect of over 35% in size. The method, boiled down:
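cAMP accumulation in DRD2-HEK293 cells measured by HTRF after 1 h detection; compounds added 10 min before NKH477 (200nM […]) forskolin-analogue stimulation, 30 min at room temperature, with Ro20-1724 present at 0.1 mM final.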

Assay [19] can be described thus: cAMP Responsive Elements (CRE) small molecule agonists, cell-based qHTS assay (AID 1963590). The method, boiled down: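 Cells carrying a CRE-driven beta-lactamase reporter (HEK 293T) are seeded, incubated overnight (18 h), and treated with test compounds for 3 h at 37 C; reporter activity is then detected with a FRET substrate after 2 h at room temperature.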
The nature of assay [20]: cAMP Responsive Elements (CRE) small molecule antagonists, cell-based qHTS assay (AID 1963591; active = well fitted inhibition curve with a large enough effect in the signal ratio in the repeat runs, not every such curve was filed as active; the % refers to the signal ratio). The method, boiled down: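 Cells (CRE-bla HEK 293T, DMEM with 10% dialyzed FBS and 25 mM HEPES) are seeded and incubated 18 h. Compounds are added with NKH477 agonist at 0.25 uM final for 3 h, then FRET substrate for 2 h.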

Potency data for 7 compounds are collected here from PubChem BioAssay (Tox21).

Unmarked numbers belong to inactive results. Results filed as inconclusive are left out. Active and inactive are the calls of the source. Unless noted, calls follow the shape of the full dose curve.

Beta-2 adrenergic receptor (Homo sapiens), sequence (P07550 whole entry, looked up): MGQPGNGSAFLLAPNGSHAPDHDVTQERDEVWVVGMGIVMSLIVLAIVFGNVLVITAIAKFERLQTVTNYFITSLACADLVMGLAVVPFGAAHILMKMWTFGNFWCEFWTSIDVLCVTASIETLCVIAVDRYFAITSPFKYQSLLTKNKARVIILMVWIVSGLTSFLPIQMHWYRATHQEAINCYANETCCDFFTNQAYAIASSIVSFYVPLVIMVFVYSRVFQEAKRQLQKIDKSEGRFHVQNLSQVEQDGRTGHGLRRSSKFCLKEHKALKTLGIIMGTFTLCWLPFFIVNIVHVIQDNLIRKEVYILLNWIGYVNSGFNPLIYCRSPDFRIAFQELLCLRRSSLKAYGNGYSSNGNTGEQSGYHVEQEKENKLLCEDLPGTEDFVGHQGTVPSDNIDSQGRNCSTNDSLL
KiSS-1 receptor (Homo sapiens), sequence (Q969F8 whole entry, looked up): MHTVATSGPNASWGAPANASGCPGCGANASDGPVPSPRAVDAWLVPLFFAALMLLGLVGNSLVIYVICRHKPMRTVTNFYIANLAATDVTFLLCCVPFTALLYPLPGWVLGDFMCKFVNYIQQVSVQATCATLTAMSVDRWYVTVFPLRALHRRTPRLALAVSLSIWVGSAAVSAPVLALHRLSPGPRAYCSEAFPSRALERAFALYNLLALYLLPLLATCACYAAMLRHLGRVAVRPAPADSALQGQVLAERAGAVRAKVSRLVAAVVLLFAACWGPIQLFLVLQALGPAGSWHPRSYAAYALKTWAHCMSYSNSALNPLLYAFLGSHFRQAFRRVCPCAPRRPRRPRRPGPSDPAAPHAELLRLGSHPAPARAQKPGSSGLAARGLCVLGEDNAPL
D(2) dopamine receptor (Homo sapiens), sequence (P14416 whole entry, looked up): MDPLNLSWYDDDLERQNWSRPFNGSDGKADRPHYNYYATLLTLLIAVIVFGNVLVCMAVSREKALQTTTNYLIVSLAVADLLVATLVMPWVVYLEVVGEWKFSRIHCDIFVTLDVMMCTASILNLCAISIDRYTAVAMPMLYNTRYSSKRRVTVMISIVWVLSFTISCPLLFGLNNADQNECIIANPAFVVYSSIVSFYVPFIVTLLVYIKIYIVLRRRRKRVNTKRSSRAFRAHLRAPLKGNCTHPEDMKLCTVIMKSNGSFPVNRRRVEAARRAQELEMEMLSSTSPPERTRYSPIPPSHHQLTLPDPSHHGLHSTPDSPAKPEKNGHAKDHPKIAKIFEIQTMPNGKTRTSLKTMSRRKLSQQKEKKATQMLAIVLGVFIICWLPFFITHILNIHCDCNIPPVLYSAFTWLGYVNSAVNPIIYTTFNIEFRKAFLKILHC
Muscarinic acetylcholine receptor M1 (Homo sapiens), sequence (P11229 whole entry, looked up): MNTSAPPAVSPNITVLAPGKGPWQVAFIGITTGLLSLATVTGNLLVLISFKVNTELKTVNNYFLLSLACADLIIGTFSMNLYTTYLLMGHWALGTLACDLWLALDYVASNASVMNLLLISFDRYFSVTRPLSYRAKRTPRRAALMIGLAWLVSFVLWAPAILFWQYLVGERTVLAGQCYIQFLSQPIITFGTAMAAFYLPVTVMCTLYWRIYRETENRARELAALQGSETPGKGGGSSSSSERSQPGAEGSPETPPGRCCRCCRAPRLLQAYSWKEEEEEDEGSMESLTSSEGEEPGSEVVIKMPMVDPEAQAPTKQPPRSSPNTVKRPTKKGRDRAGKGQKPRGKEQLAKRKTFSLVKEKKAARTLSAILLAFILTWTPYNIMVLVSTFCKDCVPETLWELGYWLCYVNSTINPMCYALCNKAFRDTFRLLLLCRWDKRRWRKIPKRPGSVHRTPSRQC
5-hydroxytryptamine receptor 2A (Homo sapiens), sequence (P28223 whole entry, looked up): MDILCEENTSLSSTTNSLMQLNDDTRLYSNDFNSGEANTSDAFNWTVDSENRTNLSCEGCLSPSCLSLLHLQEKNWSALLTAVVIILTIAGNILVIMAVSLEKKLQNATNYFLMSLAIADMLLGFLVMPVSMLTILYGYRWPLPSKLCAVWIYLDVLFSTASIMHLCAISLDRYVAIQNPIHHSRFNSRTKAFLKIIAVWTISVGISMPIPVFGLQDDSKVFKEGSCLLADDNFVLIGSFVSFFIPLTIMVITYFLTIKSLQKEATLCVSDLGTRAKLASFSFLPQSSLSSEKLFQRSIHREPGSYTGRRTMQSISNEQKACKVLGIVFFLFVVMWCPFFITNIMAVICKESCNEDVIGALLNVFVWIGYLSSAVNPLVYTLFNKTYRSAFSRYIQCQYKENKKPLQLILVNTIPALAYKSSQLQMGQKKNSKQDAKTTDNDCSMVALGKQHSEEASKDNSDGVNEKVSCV
Gonadotropin-releasing hormone receptor (Homo sapiens), sequence (P30968 whole entry, looked up): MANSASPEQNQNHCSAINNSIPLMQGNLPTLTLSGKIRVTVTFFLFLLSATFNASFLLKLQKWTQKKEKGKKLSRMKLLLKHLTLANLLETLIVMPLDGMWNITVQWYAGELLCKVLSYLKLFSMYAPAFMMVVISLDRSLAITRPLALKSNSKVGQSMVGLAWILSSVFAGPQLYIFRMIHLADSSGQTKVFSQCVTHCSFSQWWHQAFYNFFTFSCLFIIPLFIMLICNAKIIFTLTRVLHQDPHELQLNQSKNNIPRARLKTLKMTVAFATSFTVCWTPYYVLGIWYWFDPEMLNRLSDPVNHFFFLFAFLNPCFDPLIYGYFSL

`O=c1[nH]nc(-c2ccc([N+](=O)[O-])o2)o1`: the Potency result in assay [1], in assay [2], in assay [3], in assay [4], in [5] and in assay [6] was “inactive” each time. For the same compound, the Potency result in [7], in assay [8], in assay [9], in [10], in [11] and in assay [12] was “inactive” throughout. Also, the Potency entry in assay [13] and in assay [14] was “inactive” throughout.

Regarding `Nc1c(Cl)cc(Cl)cc1[N+](=O)[O-]`, the Potency result in assay [1], in [2], in assay [3], in [4], in [5] and in assay [6] was “inactive” in each case. Besides, the Potency result in [7], in [8], in assay [9], in assay [10], in [15] and in assay [11] was “inactive” throughout. Moreover, the Potency entry in assay [16], in assay [12], in [13], in [17], in assay [18] and in [14] was “inactive” in each case.

Take `CC1(CO)CN(c2ccccc2)NC1=O` (configuration not stated): the Potency result in assay [1], in [2], in assay [3], in assay [4], in assay [5] and in [6] was “inactive” throughout. The Potency result in [7], in assay [8], in assay [9], in assay [10], in assay [15] and in assay [11] was “inactive” throughout. The Potency entry in [12], in assay [19], in [20], in assay [13] and in assay [17] was “inactive” in each case.

As for `Nc1nc2ccccc2n1Cc1ccc(F)cc1`, the Potency entry in [1], in assay [2], in assay [3], in assay [4], in assay [5] and in assay [6] was “inactive” throughout. Also, the Potency entry in [7], in [8], in [9], in assay [10], in assay [11] and in assay [16] was “inactive” in each case. The Potency entry in assay [19], in assay [20], in [13], in assay [18] and in [14] was “inactive” throughout.

Regarding `Nc1ccn([C@H]2CS[C@@H](CO)O2)c(=O)n1`, the Potency result in assay [1], in assay [2], in assay [3], in [4], in [5] and in assay [6] was “inactive” each time. In addition, the Potency entry in assay [7], in assay [8], in [9], in assay [10], in assay [19] and in [20] was “inactive” throughout. The Potency result in assay [13], in assay [17], in assay [18] and in assay [14] was “inactive” in each case.

For the compound `CC(C)(C)c1ccc(C(=O)O)cc1`, the Potency entry in [1], in assay [2], in [3], in assay [4], in [5] and in [6] was “inactive” each time. For the same compound, the Potency entry in assay [7], in assay [8], in assay [9], in assay [10], in assay [15] and in assay [11] was “inactive” in each case. The Potency result in assay [16], in [12], in [13], in assay [17], in assay [18] and in [14] was “inactive” in each case.

As for `CCCCOC(=O)CC#N`, the Potency result in assay [1], in assay [2], in [3], in assay [4], in assay [5] and in [6] was “inactive” throughout. Besides, the Potency entry in assay [8], in assay [9], in assay [10], in [15], in assay [11] and in assay [16] was “inactive” each time. In addition, the Potency entry in assay [19], in assay [13], in assay [18] and in assay [14] was “inactive” throughout. For the same compound, in assay [7], the Potency was 17 µM (active).
